# About 1,700 (3.3%) of roughly 52,000 compounds were called active. The entries come from a sample that favours actives as a whole. A number with no mark means an inactive call. No stated cut-off is given here; in the data, active means survival mostly below about 52% (no sharp cut-off); inactive means mostly above about 56%.
# Tested on: Wild type
# Experiment: S. aureus survival, RN4220 and DeltatarO strains – OD600, teichoic acid synthesis inhibitors, primary screen (AID 463173)
# Settings: S. aureus RN4220 wild type/DeltatarO growth, OD600, 18 h, hits give low values, screened at 18.75 µg/mL (by protocol)
row,SMILES,survival
1,N#CCCCn1c(=O)oc2ccccc21,84%
2,COc1ccc(CNC(=O)C2CCN(S(=O)(=O)c3c(C)noc3/C=C/c3ccccc3F)CC2)cc1,94%
3,CC(=O)c1cccc(Nc2nc(-c3cccc(C)c3)nc3ccccc23)c1,31%
4,CCCCc1c(C)nc2c(-c3ccc(OC)cc3)c(C)[nH]n2c1=O,12% (active)
5,c1ccc(-c2nc(N3CCCCC3)c3ccccc3n2)cc1,130%
6,O=C(O)/C(=C/C(=O)c1ccccc1)Nc1ccccc1,100%
7,Cc1ccc(C(=O)CSc2nc(-c3ccccc3)nc3c2CCCC3)cc1,55%
8,Cc1ccc(-n2nc(C(=O)N3CCCCC3C)c(=O)n(C)c2=O)cc1 (stereo unspecified),80%
9,Cc1ccc(NC(=O)c2cc(S(=O)(=O)N3CCCCC3)c[nH]2)cc1N(C)C,87%
10,CCCOc1ccc(-c2nc(N3CCCCC3)c3ccccc3n2)cc1,0% (active)
11,CCOC(=O)c1ccc(NC(=O)CC2Nc3ccccc3NC2=O)cc1 (stereo unspecified),62%
12,CC1CCN(C(c2ccccc2)c2sc3nc(-c4ccco4)nn3c2O)CC1 (stereo unspecified),68%
13,CCN(CC)c1ccc(NC(=O)CN2C(=O)c3cccnc3Oc3ccccc32)c(C)c1,135%
14,O=c1n(Cc2ccc(F)cc2)nc2n1-c1cc(Cl)ccc1OC2,76%
15,CCCNC(=O)C1CCC(Cn2c(=O)c3sccc3n(CC(=O)NCc3cccc(OC)c3OC)c2=O)CC1 (stereo unspecified),133%
16,Cc1cc(Br)ccc1NC(=O)CSc1c2c(nc3ccccc13)CCC2,75%
17,CCOc1ccc(NC(=O)CC2Nc3cccc4cccc(c34)NC2=O)cc1 (stereo unspecified),63%
18,Cc1ccc(CNC(=O)c2cc(S(=O)(=O)N3CCCCCC3)cn2C)cc1,81%
19,Cc1cc(S(=O)(=O)Nc2ccc3oc4c(c3c2)CCCC4)ccc1Cl,46%
20,CCOC(=O)c1c(C)n(-c2ccccc2)c2ccc(OC(=O)c3cccc(Cl)c3)cc12,78%
21,N#Cc1c(-n2ncnc2-c2ccc(F)cc2)sc2c1CCCCC2,-2% (active)
22,COCCNC(=S)N1CCC(c2nc(-c3ccc(N(C)C)cc3)no2)CC1,107%
23,Cc1cccc(CCNC(=O)Cn2ncc3c(=O)oc4ccccc4c32)c1,76%

row,SMILES,survival
1,CC1CCc2c(sc(NC(=O)CCCOc3ccccc3)c2C(N)=O)C1 (stereo unspecified),91%
2,COc1cc(NS(=O)(=O)c2ccc3[nH]c4c(c3c2)CCCCCC4)cc(OC)c1,57%
3,COCCNC(=O)CCCN1C(=O)CCn2nc(-c3cccn3C)cc21,68%
4,CCC(=O)N1c2ccc(S(=O)(=O)CCC(=O)Nc3ccc(Br)c(C)c3)cc2CC1C (stereo unspecified),87%
5,Cc1ccc(CNC(=O)CSc2c(C(C)C)cnc3c2c(=O)n(C)c(=O)n3C)cc1,58%
6,CCCOc1ccc(C2C(=O)N(C3CCCCCC3)CC(=O)N2CCC)cc1OC (stereo unspecified),-6% (active)
7,O=C1NC(=O)C(Nc2ccccc2Cl)S1 (stereo unspecified),108%
8,Cc1cccn2c(=O)cc(CSc3nnc(NC(=O)COc4ccc(F)cc4)s3)nc12,-4% (active)
9,COc1cccc(N2CC(NC(=O)c3ccco3)CC2=O)c1 (stereo unspecified),10% (active)
10,COC(=O)c1ccc(NC(=O)C2(S(=O)(=O)c3ccc(C)cc3)CC2)cc1,133%
11,Cc1ccc(OCC(=O)Nc2ccc(OCc3cc(=O)n4cccc(C)c4n3)cc2)cc1C,-6% (active)
12,CC1=C(C(=O)Nc2cccc(C)c2C)C2(CCCCC2)OC1=O,74%
13,CS(=O)(=O)NCC(c1ccco1)N1CCN(c2ccccc2)CC1 (stereo unspecified),83%
14,COc1ccc2c(c1)c1c(c(=O)n(Cc3ccccc3)c(=O)n1Cc1ccc(C)cc1)n2C,87%
15,Cc1cc(OC(=O)c2cc(-c3ccc4c(c3)OCCO4)on2)ccc1Cl,-6% (active)
16,CC1CCN(C(=O)c2ccc3c(c2)OCCO3)CC1,105%
17,CCOC(=O)c1ccc(NC(=O)Cn2cc(C(=O)c3ccc(CC)cc3)c(=O)c3ccc(C)nc32)cc1,143%
18,Cc1ccc2c(c1)c1c3n2CCN(C(=O)c2ccc(C(F)(F)F)cc2)C3CCC1 (stereo unspecified),49%
19,Cc1ccccc1CSc1nc(-c2cccc(F)c2)nc2c1Cc1c(CO)cnc(C)c1O2,85%
20,Cc1cccc(C)c1NC(=O)CN1C(=O)CCSc2ccc(S(=O)(=O)N3CCCC3)cc21,72%
21,Cc1cc(C)cc(NC(=O)CSc2nncn3c2cc2occc23)c1,66%
22,CCC(C(=O)Nc1ccc(C(C)=O)cc1)n1cnc2nc3c(cc2c1=O)CCCC3 (stereo unspecified),63%
23,CCCc1cc(=O)oc2cc(C)c3c(-c4cccc(OC)c4)coc3c12,74%

# From PubChem BioAssay AID463173 (ICCB-Longwood Screening Facility, Harvard Medical School, 2010)
